Compound activity (PubChem)
Compounds with a hit are over-represented: about 7.9% of the library has one in this group of screens.
HCV inhibitor: qHTS Assay for Inhibitors of Hepatitis C Virus (HCV) | Huh7.5.1 HCVcc-Cre infection, luciferase reporter, 44 h | Potency, µM (doses to about 41.8 µM), for inactives: at the highest dose activity change, negative = inhibition, actives largely listed as inhibitors | 3.4% of 340,000 active | AID 651820, 2012; active = well fitted inhibition curve with a large enough effect; inconclusive = small, poorly fitted or top-dose-only effect, or another doubt; inactive = no such curve, though single readings can be large or run the other way; note: potency is the fitted concentration of half-maximal effect
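Cells (1,000/well) were plated 4 h before compound, then infected with HCVcc-Cre virus (~0.5 moi). After 44 h further culture, infection was read as luciferase luminescence following a 15 min substrate incubation at room temperature.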
LASV entry inh: qHTS for Inhibitors of binding or entry into cells for Lassa Virus. Lassa virus pseudotype entry inhibition, cell reporter. Potency, µM (doses to about 37.9 µM), inactives show at the highest dose activity change, negative = inhibition, actives largely listed as inhibitors. 1.2% of 300,000 active. AID 540256, 2011; calls by dose curve; tested in HEK293 cells; note: potency is the fitted concentration of half-maximal effect; nearly all actives have a fitted effect of over 50% in size
FMDV inh: High Throughput Screening for Foot and Mouth Disease Virus Antivirals; 1.2% of 410,000 active; Potency, µM (highest dose often 57.9 µM), for the others: at the highest dose activity change, negative = inhibition, hits mostly inhibitors; AID 1159524, 2015; FMDV antiviral cell-based qHTS; calls by dose curve; tested in HEK293T cells; note: read-out not given here; potency is the fitted concentration of half-maximal effect; nearly all actives have a fitted effect of over 45% in size
HCMV antiviral: qHTS Assay for inhibitors of the human cytomegalovirus (HCMV). HFF cells, HCMV-luciferase reporter, 72 h; stronger effect = lower value. activity change, negative = inhibition, % at 57.5 µM. AID 1259415, 2018. 4.5% of 410,000 active; in the data active = activity change below about -60%; inconclusive = no clear call, values can overlap the other calls; inactive = above about -39%
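Two-dose cell screen: HFF monolayers treated with compounds and infected with luciferase-expressing HCMV at 1 PFU/cell, 72 h at 37C, then lysed for luciferase measurement.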
MARV entry inh: qHTS for inhibitors of binding or entry into cells for Marburg Virus | Potency, µM (titrated, usually from 37.8 µM), inactives show at the top dose activity change, negative = inhibition, most hits filed as inhibitors | Marburg virus pseudotyped entry inhibition, cell reporter | 1.8% of 300,000 active; calls by dose curve; tested in HEK293 cells; note: potency is the fitted concentration of half-maximal effect
Starred values were filed as active, the others as inactive; ? = inconclusive; nt = no result shown; ! = not active in a repeat; [ ] = remark or other dose. % is set by controls: 0 for no effect and ±100 for the full control effect.

SMILES	HCV inhibitor	LASV entry inh	FMDV inh	HCMV antiviral	MARV entry inh
Cc1cc(C(=O)CSc2nnnn2-c2ccccc2)c(C)n1-c1ccc2c(c1)OCO2	?	6.5µM*	-26%	-3	?
CCNc1nc(NCC)nc(N/N=C/c2ccc([N+](=O)[O-])o2)n1	-28%	-17%	-19%	?	?
CCCc1nc(SCC(=O)N2CCC(Cc3ccccc3)CC2)c2c(=O)n(C)c(=O)n(C)c2n1	10µM*!	nt	?	-23	-1%
Cc1ccc(O)c(C2=NNC(O)(C(F)(F)F)C2)c1 (stereo unspecified)	11µM*	?	-15%	-30	-12%
O=C1NC(=O)/C(=C/c2ccc(-c3cccc([N+](=O)[O-])c3)o2)S1	16%	?	-13%	-33	17%
O=[N+]([O-])c1cccc(-n2nncc2-c2ccccc2)c1	6%	9%[46.1 µM]	-14%	5	-31%[46.1 µM]
c1cncc(-c2noc(-c3cccc4ccccc34)n2)c1	?	1%	54%	211	?
Cc1cc(-c2ccccc2)cc(-c2ccccc2)[n+]1CCc1ccccc1	?	nt	20µM*	-98*	nt
CNCc1c(OCc2ccccc2)ccc2ccccc12	?	?	-2%	-7	?
Cc1ccc(-c2cc(C(=O)Nc3c(C)n(C)n(-c4ccccc4)c3=O)c3ccccc3n2)cc1	4%	?	?	-63*	?
COC(=O)c1sc2cccc(F)c2c1S(=O)(=O)N1CCN(c2cccc(OC)c2)CC1	nt	?	-1%	-7	nt
Cc1ccc(C)c(N2CCN(c3ncccc3[N+](=O)[O-])CC2)c1	11µM*	?	0%	-16	2.5µM*
CCOC(=O)c1c(NC(NC(C)=O)C(Cl)(Cl)Cl)sc2c1CCCC2 (stereo unspecified)	10µM*	?	?	?	?
CCOC(=O)c1cc(-c2ccccc2)n(-c2cccc(C(=O)N(C)c3ccc(C)cc3)c2)c1C	nt	?	-25%	?	nt
Cc1ccc(S(=O)(=O)N(CC(O)Cn2c3ccccc3c3ccccc32)c2cccc(C(=O)N(C)C)c2)cc1 (stereo unspecified)	nt	-22%[46.1 µM]	-22%	-19	-26%[46.1 µM]
Cc1ccc(C)c(OC(=O)CSc2nnc(-c3ccc4c(c3)OCO4)o2)c1	nt	7%[46.1 µM]	0%	-1	2%[46.1 µM]
O=C1/C(=C\c2ccc(O)cc2)SC(=S)N1Cc1ccccc1	12%	?	-20%	-27	?
COc1cc(OC)c(OC)cc1/C=N/Nc1ncnc2c1[nH]c1ccccc12	10µM*	-17%	-23%	-7	?
Cc1c(Cl)cccc1NC(=S)NCCCN(C)C	0%	9%	-12%	-36	-21%
O=C(CCl)Nc1cc(S(=O)(=O)N2CCCCCC2)ccc1Cl	35µM*	?	?	-64*	?
N#CCC(=O)N/N=C/c1ccc(Sc2nc3ccccc3s2)o1	10%	-1%	10%	-99*	21%
Cc1cc(C(=O)OCc2nnc(-c3ccccc3)o2)c(C)n1-c1ccccc1	14µM*	?	?	-3	-30%
Cc1nc(-c2cccc(NC(=O)c3ccc(-n4nccc4C)cc3)c2)cs1	10µM*	?	22µM*	0	-72%
CCC(C)Nc1nc(N)c([N+](=O)[O-])c(N2CCCCCC2)n1 (stereo unspecified)	?	?	?	-36	?
COc1cc2c(c(OC)c1OC)-c1ccc(NC(=O)c3ccc(F)cc3)c(=O)cc1[C@@H](NC(C)=O)CC2	?	nt	?	-22	nt
SMILES	HCV inhibitor	LASV entry inh	FMDV inh	HCMV antiviral	MARV entry inh
COc1ccc(NC(=O)CCCn2c(=S)[nH]c3ccccc3c2=O)cc1	?	nt	-7%	3	nt
COc1cccc(N2CC(NC(=O)c3ccc(S(=O)(=O)N4CCOCC4)cc3)CC2=O)c1 (stereo unspecified)	nt	12%[46.1 µM]	-15%	18	nt
O=C(c1ccccc1)N1CCCCC1CCN1CCCCC1 (stereo unspecified)	nt	-4%[46.1 µM]	-7%	-5	8%[46.1 µM]
CCOc1ccccc1NC(=O)CN1C(=O)COc2ccc(S(=O)(=O)Nc3ccccc3)cc21	nt	11%[46.1 µM]	5%	11	nt
CC(C)CCn1c(=O)c2sccc2n2c(CCCC(=O)N3CCC(N4CCCCC4)CC3)nnc12	13µM*	nt	-19%	?	nt
O=C(CCCc1nc(-c2ccco2)no1)Nc1ccccc1[N+](=O)[O-]	nt	-10%[46.1 µM]	5%	8	8%[46.1 µM]
CCOc1cc(C(=O)NCC(c2ccc(N(C)C)cc2)N2CCOCC2)cc(OCC)c1OCC (stereo unspecified)	nt	-2%[46.1 µM]	-22%	-62*	nt
CCNC(=O)C1(C)CCCN(C(=O)COc2ccc(Cl)cc2Cl)C1 (stereo unspecified)	nt	nt	nt	5	nt
COCCCNc1ncnc2c1c(-c1ccccc1)cn2-c1ccc(C)c(Cl)c1	nt	2%[46.1 µM]	?	-17	nt
O=[N+]([O-])c1ccc(Nc2ccccc2O)c([N+](=O)[O-])c1	nt	nt	-28%	?	nt
CCOC(=O)c1nn(-c2ccc(Cl)cc2)c(C)cc1=O	10%	nt	-10%	-73*	nt
COc1ccc(-c2nn(-c3ccccc3)cc2C(=O)Nc2cccc(S(=O)(=O)NC3=NCCC3)c2)cc1	11µM*	nt	29%	-11	nt
CC1=NN(/C(=N\c2nnc(C)s2)Nc2ccc(C(C)(C)C)cc2)[C@H](c2ccc(C)cc2)S1	-5%	-18%	-17%	26	8.2µM*
COc1ccc(C(=O)O)c(O)c1OC	nt	nt	5%	nt	nt
OCCCc1cn(Cc2ccccc2)c2ccccc12	-1%	12%	-1%	20	2%
COc1ccc(OC)c(CCNC(=O)c2cccc(NC(=O)C3=C(C)OCCS3)c2)c1	11µM*	nt	-2%	-13	nt
Cc1ccc(S(=O)(=O)N2C[C@]3(O)C[C@@H]4C(=O)N(c5ccccc5)C(=O)[C@@H]4C[C@]3(OC(=O)NC3CCCC3)C2)cc1	nt	nt	16µM*	9	nt
O=S(=O)(N/N=C/c1ccccc1OCc1ccc(Cl)cc1)c1ccccc1	?	-12%	62%	-83*	?
CC(C)c1cnc2c(c1SCC(=O)Nc1cccc(F)c1)c(=O)n(C)c(=O)n2C	nt	12%[46.1 µM]	41%	-6	nt
N#CC(C#N)=NNc1ccc(-n2ccc(C(F)(F)F)n2)cc1	4µM*	?	?	-97*	3.2µM*
CCN1[C@@H]2c3cccc(=O)n3C[C@H]1[C@H](CO)[C@H]2C(=O)OC	nt	nt	nt	-5	nt
Cc1cc(OCc2cc(C(=O)NC(C)c3c(C)nn(C)c3C)no2)cc(C)c1Cl (stereo unspecified)	11µM*	nt	-1%	?	nt
CCOC(=O)N1CCC(NC(=O)CS(=O)(=O)Cc2nc(-c3ccc(OC)cc3)oc2C)CC1	-18%	nt	-17%	-16	nt
Cc1cc2ccccc2n1CCNC(=O)c1ccc(Br)cc1	nt	-13%[46.1 µM]	-7%	?	2%[46.1 µM]
O=C(c1ccc(S(=O)(=O)N2CCCC2)cc1)N(c1ccc(F)cc1)C1C=CS(=O)(=O)C1 (stereo unspecified)	10%	?	-11%	-69*	-1%
